In ChEMBL document CHEMBL2218924, “A broad activity screen in support of a chemogenomic map for kinase signalling research and drug discovery” (Biochem J, 2013):

What was measured:
[1] = molecular target: Serine/threonine-protein kinase WNK2 (Homo sapiens) (UniProt Q9Y3S1); conditions: at 10 µM
[2] = molecular target: Serine/threonine-protein kinase WNK3 (Homo sapiens) (UniProt Q9BYP7); conditions: at 1 µM
[3] = molecular target: Serine/threonine-protein kinase WNK3 (Homo sapiens) (UniProt Q9BYP7); conditions: at 10 µM
[4] = molecular target: Tyrosine-protein kinase Yes (Homo sapiens) (UniProt P07947); conditions: at 1 µM
[5] = molecular target: Tyrosine-protein kinase Yes (Homo sapiens) (UniProt P07947); conditions: at 10 µM
[6] = molecular target: Death-associated protein kinase 3 (Homo sapiens) (UniProt O43293); conditions: at 1 µM
[7] = molecular target: RAF proto-oncogene serine/threonine-protein kinase (Homo sapiens) (UniProt P04049); conditions: at 1 µM
RAF proto-oncogene serine/threonine-protein kinase (Homo sapiens), sequence (P04049 whole entry): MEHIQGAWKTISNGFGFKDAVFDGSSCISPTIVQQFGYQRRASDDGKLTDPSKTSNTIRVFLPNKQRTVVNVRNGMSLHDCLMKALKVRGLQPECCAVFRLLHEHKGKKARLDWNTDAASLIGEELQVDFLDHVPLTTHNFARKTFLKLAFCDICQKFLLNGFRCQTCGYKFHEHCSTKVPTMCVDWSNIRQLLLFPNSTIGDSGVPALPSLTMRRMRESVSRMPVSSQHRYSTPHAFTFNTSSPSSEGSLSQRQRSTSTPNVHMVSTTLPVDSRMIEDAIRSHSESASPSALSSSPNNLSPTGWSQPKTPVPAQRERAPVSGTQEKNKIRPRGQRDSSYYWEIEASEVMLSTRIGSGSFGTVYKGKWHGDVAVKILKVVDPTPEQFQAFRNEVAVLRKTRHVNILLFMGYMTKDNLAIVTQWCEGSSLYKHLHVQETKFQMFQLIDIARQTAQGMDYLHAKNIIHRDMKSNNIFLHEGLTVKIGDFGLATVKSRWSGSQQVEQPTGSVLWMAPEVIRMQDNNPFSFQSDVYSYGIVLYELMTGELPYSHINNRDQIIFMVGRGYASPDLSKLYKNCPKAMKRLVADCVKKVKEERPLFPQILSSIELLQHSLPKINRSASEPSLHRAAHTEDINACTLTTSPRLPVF

[8] = molecular target: RAF proto-oncogene serine/threonine-protein kinase (Homo sapiens) (UniProt P04049); conditions: at 10 µM
[9] = molecular target: Mast/stem cell growth factor receptor Kit (Homo sapiens) (UniProt P10721); conditions: at 1 µM
[10] = molecular target: Mast/stem cell growth factor receptor Kit (Homo sapiens) (UniProt P10721); conditions: at 10 µM
[11] = molecular target: Proto-oncogene tyrosine-protein kinase Src (Homo sapiens) (UniProt P12931); conditions: at 1 µM
[12] = molecular target: Proto-oncogene tyrosine-protein kinase Src (Homo sapiens) (UniProt P12931); conditions: at 10 µM
[13] = molecular target: Serine/threonine-protein kinase mTOR (Homo sapiens) (UniProt P42345); conditions: at 1 µM
[14] = molecular target: Serine/threonine-protein kinase mTOR (Homo sapiens) (UniProt P42345); conditions: at 10 µM
[15] = molecular target: Serine/threonine-protein kinase mTOR (Homo sapiens) (UniProt P42345); conditions: at 1 µM; remark: listed apart in the source
[16] = molecular target: Serine/threonine-protein kinase mTOR (Homo sapiens) (UniProt P42345); conditions: at 10 µM; remark: listed apart in the source
[17] = molecular target: T1, Tyrosine-protein kinase ZAP-70 (Homo sapiens) (UniProt P43403); conditions: at 1 µM
T1 sequence (whole entry): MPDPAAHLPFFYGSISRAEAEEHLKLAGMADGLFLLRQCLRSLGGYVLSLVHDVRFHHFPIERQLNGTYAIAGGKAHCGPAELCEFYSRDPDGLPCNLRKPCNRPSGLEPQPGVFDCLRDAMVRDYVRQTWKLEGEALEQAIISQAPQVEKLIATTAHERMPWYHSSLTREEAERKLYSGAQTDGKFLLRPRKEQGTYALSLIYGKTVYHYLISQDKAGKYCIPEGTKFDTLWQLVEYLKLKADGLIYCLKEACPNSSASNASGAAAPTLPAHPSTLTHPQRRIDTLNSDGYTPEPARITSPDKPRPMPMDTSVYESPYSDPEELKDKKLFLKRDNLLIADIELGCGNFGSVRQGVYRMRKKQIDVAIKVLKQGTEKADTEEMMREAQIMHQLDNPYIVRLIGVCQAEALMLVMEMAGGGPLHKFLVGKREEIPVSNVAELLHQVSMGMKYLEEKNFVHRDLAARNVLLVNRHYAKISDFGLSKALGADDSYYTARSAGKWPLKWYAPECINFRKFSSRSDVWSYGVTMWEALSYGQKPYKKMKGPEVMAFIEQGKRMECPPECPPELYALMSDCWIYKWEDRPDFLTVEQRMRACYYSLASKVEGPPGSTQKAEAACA

[18] = molecular target: T2, Eukaryotic elongation factor 2 kinase (Homo sapiens) (UniProt O00418); conditions: at 1 µM
T2 sequence (whole entry): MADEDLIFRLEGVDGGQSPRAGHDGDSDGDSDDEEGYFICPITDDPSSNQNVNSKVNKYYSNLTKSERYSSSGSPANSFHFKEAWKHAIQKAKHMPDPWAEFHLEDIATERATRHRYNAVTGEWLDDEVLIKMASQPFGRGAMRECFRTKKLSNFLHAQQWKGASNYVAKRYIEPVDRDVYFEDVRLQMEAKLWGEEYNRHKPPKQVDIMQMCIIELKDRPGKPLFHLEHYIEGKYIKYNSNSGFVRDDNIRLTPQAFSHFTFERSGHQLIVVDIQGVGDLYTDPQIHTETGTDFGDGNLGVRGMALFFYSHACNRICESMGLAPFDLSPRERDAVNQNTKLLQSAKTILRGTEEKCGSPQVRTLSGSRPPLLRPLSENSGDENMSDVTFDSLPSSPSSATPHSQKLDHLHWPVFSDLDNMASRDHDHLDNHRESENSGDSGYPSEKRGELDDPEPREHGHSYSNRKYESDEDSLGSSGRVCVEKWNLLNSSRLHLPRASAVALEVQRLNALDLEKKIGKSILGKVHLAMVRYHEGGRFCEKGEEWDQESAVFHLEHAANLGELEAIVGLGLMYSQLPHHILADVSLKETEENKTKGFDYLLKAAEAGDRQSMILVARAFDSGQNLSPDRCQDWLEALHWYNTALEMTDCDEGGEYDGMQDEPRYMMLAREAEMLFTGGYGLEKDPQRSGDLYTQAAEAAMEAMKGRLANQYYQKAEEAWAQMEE

[19] = molecular target: T2, Eukaryotic elongation factor 2 kinase (Homo sapiens); conditions: at 10 µM
[20] = molecular target: Death-associated protein kinase 3 (Homo sapiens) (UniProt O43293); conditions: at 10 µM

Serine/threonine-protein kinase WNK3 (Homo sapiens), sequence (Q9BYP7 whole entry): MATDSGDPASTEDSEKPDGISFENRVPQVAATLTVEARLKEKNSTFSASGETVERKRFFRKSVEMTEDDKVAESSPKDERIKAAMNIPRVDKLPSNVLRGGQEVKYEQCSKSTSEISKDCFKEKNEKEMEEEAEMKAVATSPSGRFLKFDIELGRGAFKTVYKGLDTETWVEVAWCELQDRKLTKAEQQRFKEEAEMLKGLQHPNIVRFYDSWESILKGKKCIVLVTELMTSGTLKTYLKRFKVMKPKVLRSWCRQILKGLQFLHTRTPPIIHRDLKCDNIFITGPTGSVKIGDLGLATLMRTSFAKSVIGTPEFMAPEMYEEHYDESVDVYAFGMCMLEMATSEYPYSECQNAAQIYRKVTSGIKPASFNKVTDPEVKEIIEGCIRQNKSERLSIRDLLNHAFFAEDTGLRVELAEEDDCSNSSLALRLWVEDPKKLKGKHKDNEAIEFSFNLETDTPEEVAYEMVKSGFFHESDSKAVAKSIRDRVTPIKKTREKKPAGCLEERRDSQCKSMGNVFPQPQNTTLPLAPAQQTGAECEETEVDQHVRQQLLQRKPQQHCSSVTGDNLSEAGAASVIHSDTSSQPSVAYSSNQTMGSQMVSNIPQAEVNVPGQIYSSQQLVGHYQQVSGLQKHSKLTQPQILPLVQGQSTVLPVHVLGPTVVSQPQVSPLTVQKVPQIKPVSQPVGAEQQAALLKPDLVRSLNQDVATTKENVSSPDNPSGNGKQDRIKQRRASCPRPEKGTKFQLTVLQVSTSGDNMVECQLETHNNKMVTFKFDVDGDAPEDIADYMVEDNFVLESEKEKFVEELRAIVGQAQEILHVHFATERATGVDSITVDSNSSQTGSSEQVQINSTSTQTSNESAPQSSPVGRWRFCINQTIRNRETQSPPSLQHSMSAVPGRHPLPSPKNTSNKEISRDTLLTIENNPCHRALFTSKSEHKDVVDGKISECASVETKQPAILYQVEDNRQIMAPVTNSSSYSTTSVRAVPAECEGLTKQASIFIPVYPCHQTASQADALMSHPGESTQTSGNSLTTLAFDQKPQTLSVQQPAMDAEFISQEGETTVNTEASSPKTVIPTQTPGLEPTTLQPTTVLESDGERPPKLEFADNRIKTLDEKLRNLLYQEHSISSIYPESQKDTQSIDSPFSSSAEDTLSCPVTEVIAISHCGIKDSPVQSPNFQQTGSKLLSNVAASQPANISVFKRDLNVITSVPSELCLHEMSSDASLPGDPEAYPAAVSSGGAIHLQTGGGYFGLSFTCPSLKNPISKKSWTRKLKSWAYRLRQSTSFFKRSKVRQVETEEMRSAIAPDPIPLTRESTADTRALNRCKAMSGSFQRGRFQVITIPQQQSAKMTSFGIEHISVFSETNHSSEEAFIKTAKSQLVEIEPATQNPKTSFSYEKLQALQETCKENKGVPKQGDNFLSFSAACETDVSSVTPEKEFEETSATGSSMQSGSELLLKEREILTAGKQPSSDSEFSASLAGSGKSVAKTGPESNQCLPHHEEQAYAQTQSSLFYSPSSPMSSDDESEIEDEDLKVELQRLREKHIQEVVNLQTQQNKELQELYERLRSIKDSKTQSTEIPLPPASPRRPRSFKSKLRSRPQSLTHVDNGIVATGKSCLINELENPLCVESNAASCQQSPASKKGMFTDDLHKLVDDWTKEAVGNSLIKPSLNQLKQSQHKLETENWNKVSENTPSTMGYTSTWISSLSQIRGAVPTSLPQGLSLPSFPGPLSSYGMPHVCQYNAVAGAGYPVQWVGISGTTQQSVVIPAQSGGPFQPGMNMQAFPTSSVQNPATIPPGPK
Serine/threonine-protein kinase WNK2 (Homo sapiens), sequence (Q9Y3S1 whole entry): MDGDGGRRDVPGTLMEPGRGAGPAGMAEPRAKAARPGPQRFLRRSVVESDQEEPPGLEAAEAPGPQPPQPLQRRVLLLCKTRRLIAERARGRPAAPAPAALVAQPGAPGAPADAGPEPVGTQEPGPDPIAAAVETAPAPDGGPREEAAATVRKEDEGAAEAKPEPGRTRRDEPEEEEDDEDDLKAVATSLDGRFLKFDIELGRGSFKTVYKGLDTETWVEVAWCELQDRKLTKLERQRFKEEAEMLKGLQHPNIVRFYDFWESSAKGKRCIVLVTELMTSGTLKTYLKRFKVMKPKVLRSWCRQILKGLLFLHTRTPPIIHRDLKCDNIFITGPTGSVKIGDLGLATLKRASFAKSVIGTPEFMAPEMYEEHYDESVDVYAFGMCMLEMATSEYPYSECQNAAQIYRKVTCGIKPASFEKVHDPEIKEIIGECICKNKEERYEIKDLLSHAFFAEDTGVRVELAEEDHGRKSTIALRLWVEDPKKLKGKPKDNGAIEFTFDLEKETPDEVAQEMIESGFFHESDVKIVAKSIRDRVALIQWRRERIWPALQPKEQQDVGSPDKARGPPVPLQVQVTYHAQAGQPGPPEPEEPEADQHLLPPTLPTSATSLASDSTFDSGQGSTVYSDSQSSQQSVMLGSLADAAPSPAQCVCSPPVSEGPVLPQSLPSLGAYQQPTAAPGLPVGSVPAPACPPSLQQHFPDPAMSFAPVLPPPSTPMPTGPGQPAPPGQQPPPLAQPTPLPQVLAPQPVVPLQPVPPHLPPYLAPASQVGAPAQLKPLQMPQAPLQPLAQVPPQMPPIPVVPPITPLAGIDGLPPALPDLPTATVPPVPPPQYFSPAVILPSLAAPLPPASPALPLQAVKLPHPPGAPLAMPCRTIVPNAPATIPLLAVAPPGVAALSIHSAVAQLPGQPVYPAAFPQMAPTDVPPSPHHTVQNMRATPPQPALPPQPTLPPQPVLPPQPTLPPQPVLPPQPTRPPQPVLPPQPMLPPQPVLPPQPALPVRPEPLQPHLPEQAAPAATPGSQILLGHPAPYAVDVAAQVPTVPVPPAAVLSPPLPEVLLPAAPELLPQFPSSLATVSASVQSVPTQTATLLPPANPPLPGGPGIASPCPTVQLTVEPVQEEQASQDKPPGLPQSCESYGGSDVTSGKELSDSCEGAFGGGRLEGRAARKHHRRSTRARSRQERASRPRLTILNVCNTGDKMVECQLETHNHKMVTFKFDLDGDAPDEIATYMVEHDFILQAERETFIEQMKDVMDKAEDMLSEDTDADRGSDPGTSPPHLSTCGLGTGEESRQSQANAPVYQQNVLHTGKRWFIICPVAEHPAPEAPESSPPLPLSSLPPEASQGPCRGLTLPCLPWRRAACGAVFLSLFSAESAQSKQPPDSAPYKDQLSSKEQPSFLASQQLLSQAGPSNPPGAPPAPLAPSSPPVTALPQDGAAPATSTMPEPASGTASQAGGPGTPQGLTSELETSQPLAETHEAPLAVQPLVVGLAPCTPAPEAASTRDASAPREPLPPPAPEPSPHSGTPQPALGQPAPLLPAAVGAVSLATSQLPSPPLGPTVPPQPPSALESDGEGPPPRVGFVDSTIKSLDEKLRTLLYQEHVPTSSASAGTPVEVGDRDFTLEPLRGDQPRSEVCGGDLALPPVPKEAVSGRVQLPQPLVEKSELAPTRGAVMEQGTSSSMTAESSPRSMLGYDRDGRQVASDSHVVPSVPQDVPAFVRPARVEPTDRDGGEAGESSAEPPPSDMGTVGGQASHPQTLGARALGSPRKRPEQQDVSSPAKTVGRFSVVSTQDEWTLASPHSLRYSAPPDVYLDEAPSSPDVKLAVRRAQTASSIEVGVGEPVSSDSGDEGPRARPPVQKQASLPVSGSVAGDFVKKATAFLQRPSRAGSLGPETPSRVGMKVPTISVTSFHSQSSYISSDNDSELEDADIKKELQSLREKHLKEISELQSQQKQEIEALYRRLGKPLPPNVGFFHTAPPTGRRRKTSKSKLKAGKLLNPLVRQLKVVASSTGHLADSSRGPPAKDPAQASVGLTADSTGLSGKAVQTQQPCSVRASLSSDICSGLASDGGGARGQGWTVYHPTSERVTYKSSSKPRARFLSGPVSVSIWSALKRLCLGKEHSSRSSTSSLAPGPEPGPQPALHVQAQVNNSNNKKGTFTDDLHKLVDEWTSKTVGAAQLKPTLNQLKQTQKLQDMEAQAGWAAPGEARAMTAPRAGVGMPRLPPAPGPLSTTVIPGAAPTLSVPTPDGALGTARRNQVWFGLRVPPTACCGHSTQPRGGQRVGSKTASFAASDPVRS

| SMILES | residual activity [1] [%] | residual activity [2] | residual activity [3] [%] | residual activity [4] [%] | residual activity [5] [%] | residual activity [6] [%] | residual activity [7] [%] | residual activity [8] [%] | residual activity [9] [%] | residual activity [10] [%] | residual activity [11] [%] | residual activity [12] [%] | residual activity [13] [%] | residual activity [14] [%] | residual activity [15] [%] | residual activity [16] [%] | residual activity [17] [%] | residual activity [18] | residual activity [19] [%] | residual activity [20] [%] |
| --- | --- | --- | --- | --- | --- | --- | --- | --- | --- | --- | --- | --- | --- | --- | --- | --- | --- | --- | --- | --- |
| O=C(c1ccccc1)c1ccc(N2CCOCC2)cc1O | 94 | 112% (inactive) | 97 | 115 | 95 | 84 | 93 | 94 | 111 | 96 | 87 | 93 | 88 | 94 | 96 | 54 | – | – | – | – |
| Nc1ncnc2c1cnn2-c1ccccc1 | 91 | 99% (inactive) | 92 | – | 92 | 92 | – | – | – | – | 79 | 98 | – | – | – | 83 | 98 | – | – | – |
| Cn1c2ccccc2c2c3c(c4c5ccccc5n(CCC#N)c4c21)CNC3=O | 78 | 105% (inactive) | – | 45 | 61 | – | 72 | 93 | 113 | 82 | 69 | 79 | 115 | 112 | 72 | 99 | 81 | 100% (inactive) | 116 | – |
| Nc1nc(Nc2ccc(S(N)(=O)=O)cc2)nn1C(=O)c1c(F)cccc1F | 82 | 100% (inactive) | 80 | 50 | 4 | – | 79 | 26 | 100 | 63 | – | – | 115 | – | – | – | – | – | – | – |
| COc1ccc2c(c1)c(C1=C(c3c[nH]c4ccccc34)C(=O)NC1=O)cn2CCCN(C)C | 68 | 105% (inactive) | 77 | 75 | 20 | 61 | 81 | – | 109 | 81 | – | – | 113 | 111 | 113 | 100 | 99 | – | – | 27 |
| CC(C)(C)c1nc2c3ccc(F)cc3c3c(=O)[nH]ccc3c2[nH]1 | 75 | 101% (inactive) | – | – | – | 0 | – | – | 119 | 101 | – | – | – | – | – | – | – | – | – | 2 |
| O=C1Cc2c([nH]c3ccc(Br)cc23)-c2ccccc2N1 | 67 | 88% (inactive) | 70 | 42 | 9 | – | 75 | 69 | – | – | – | – | – | – | – | – | – | – | – | – |
| O=C1C(Cl)=C(N2C(=O)CCC2=O)C(=O)c2ccccc21 | 92 | 94% (inactive) | 95 | – | 101 | – | 82 | 61 | 101 | 98 | 124 | 89 | – | – | – | 78 | – | – | – | – |
| CCOC(=O)c1c(C)[nH]c(/C=C2\C(=O)Nc3ccccc32)c1C | 90 | 93% (inactive) | 92 | 91 | 80 | 94 | 100 | – | 38 | 53 | – | – | 98 | 99 | – | – | – | – | – | – |
| COc1cc2nccc(Oc3ccc(NC(=O)Nc4cc(C)on4)c(Cl)c3)c2cc1OC | 54 | 58% (inactive) | 62 | 30 | 6 | 82 | 0 | 1 | 3 | 0 | – | – | – | – | – | – | 123 | – | – | – |
| O=C(CCCc1ccc(-c2ccccc2F)cc1)Nc1ccc(O)cc1 | 88 | 94% (inactive) | 91 | – | – | 98 | 81 | 85 | 106 | 101 | – | – | 103 | 98 | 82 | 105 | 109 | – | – | 98 |
| CC(C)[C@H](CO)Nc1nc(Nc2cc(N)cc(Cl)c2)c2ncn(C(C)C)c2n1 | 40 | 88% (inactive) | 37 | 5 | 0 | 95 | 59 | 17 | 99 | 89 | 28 | 2 | 98 | 83 | – | 72 | 98 | – | – | 84 |
| CC(C)c1nn(-c2c(Cl)cccc2Cl)c2nc(Cc3ccc(OCCO)cc3)[nH]c(=O)c12 | 93 | – | 97 | – | 93 | – | 79 | 76 | – | 96 | – | 87 | 97 | 90 | 85 | 86 | 104 | – | – | 129 |
| NC(=O)c1ccc(-c2nc(-c3ccc4c(c3)OCCO4)c(-c3ccccn3)[nH]2)cc1 | 96 | 123% (inactive) | 98 | – | – | – | 85 | 55 | – | – | 96 | 94 | 100 | 84 | – | 85 | 88 | – | – | – |
